Our source for the activation, Potency and outcome values is PubChem BioAssay (NCATS).

Values without a mark were called inactive. Inconclusive results are not listed. Activity calls are given as the source filed them. Unless noted, calls come from the whole dose curve; as a rule, active = well fitted curve in the direction sought with a large enough effect; inconclusive = small, poorly fitted or top-dose-only effect, or another doubt; inactive = no such curve, though single readings can be large; an effect the other way counts as inactive or inconclusive.

The nature of experiment [1]: qHTS Assay for Identification of Small Molecule Agonists for Hypoxia Response Element Signaling Pathway (AID 914; active = well fitted activation curve with a large enough effect in the signal ratio, with a control signal flat, not every such curve was filed as active; the % refers to the signal ratio; note: % of control where 0% means no effect). Conditions: ME-180 (cervical carcinoma) HRE-bla reporter, beta-lactamase ratio, CoCl2, 17 h; activation: hits give high values. In outline:
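Read-out: CCF4 FRET ratio of 460nm to 530nm emission (excitation 405nm) after 2.5 hours at room temperature, taken from HRE-bla ME-180 cells that had been exposed to compound and EC50 CoCl2 for 17 hours.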

For experiment [2], the target named is Pyruvate kinase PKM (Homo sapiens) (UniProt P14618). As to the kind of experiment: qHTS Assay for Inhibitors of Human Muscle Pyruvate Kinase (AID 958). The conditions noted are these: purified human PKM enzyme activity. Put shortly: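 Purified human PKM2 (0.1 nM) with 0.5 mM PEP (Km) and 0.1 mM ADP in 50 mM imidazole pH 7.2, KCl, MgCl2, 1 h at room temperature; ATP formed read by coupled luciferase luminescence. Normalized to no-enzyme/110 uM thiadiazolimine inhibition; 0.3 nM enzyme column for activation.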
Background: qHTS replaces the single test concentration by a dilution series.

Experiment [3] has as its target Pyruvate kinase (Leishmania mexicana) (UniProt Q27686). As to the kind of experiment: qHTS Validation Assay for Activators of Leishmania Mexicana Pyruvate Kinase (AID 959). The conditions noted are these: purified L. mexicana pyruvate kinase, enzyme activity; series mostly up to 57.5 µM. Put shortly: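 Substrate mix (0.5 mM PEP, 0.1 mM ADP, 7 mM MgCl2, 50 mM KCl, pH 7.2 imidazole) received compound by pin tool, then 0.2 nM LmPYK E451W. After 1 h at room temperature, PKLight was added and luminescence measured.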

A short description of experiment [4]: qHTS Assay for Identification of Small Molecule Antagonists for Thrombopoietin (TPO) Signaling Pathway (AID 918). Note: potency is the fitted concentration of half-maximal effect; nearly all actives have a fitted effect of over 60% in size. The conditions noted are these: TPO-dependent cell signaling reporter, antagonist mode. In outline: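 Inhibitors of TPO signaling are sought by stimulating IL-3-starved murine Ba/F3 cells (human TPO receptor, Glycoprotein IIb-driven luciferase) with TPO at its EC50 of 26 pM alongside compound. After 24 hrs at 37 C, reporter luminescence is measured.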

The nature of experiment [5]: Primary qHTS for inhibitors of nuclear receptor binding SET domain protein 2 (NSD2) in an isogenic RCH-ACV NSD2 p.E1099K mutant (9B) (AID 1645876). Note: potency is the fitted concentration of half-maximal effect; nearly all actives have a fitted effect of over 70% in size. The conditions noted are these: RCH-ACV NSD2 E1099K (9B) viability, CellTiter-Glo, 72 h; series mostly up to 44.9 µM.
Experiment [6] is described as follows: Primary qHTS for inhibitors of nuclear receptor binding SET domain protein 2 (NSD2) in an RCH-ACV wild type WT cells (2C) (AID 1645877). Note: potency is the fitted concentration of half-maximal effect; nearly all actives have a fitted effect of over 70% in size. The conditions noted are these: RCH-ACV (leukaemia line) NSD2 WT (2C) viability, CellTiter-Glo, 72 h; series mostly up to 44.9 µM.
For experiment [7], the target named is Cytochrome P450 2C19 (Homo sapiens) (UniProt P33261). Briefly: qHTS Assay for Inhibitors and Substrates of Cytochrome P450 2C19 (AID 899). Note: potency is the fitted concentration of half-maximal effect; nearly all actives have a fitted effect of over 60% in size. Conditions: recombinant CYP2C19, luciferin-H EGE luminescence; series mostly up to 57.1 µM. Put shortly:
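5 nM human CYP2C19 with 10uM Luciferin-H EGE (at KM) in 50mM KPO4, compound preincubated 10 min at 37C, then NADPH regeneration for 60 min at 37C. Luciferin read by luminescence after detection reagent; normalized to 57uM ketoconazole as full inhibition.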

In experiment [8] the target is DNA dC->dU-editing enzyme APOBEC-3G (Homo sapiens) (UniProt Q9HC16). Briefly: qHTS for inhibitors of Vif-A3G interactions: Validation (AID 588379). Note: 0% is about no effect. The conditions noted are these: Vif-A3G protein interaction assay; series mostly up to 46.1 µM. In outline:
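Yellow fluorescence (Ex 488, Em 500-530) of Vif-coexpressing HeLa A3G-eYFP cells, scanned by Acumen cytometer, reports blocked A3G degradation. Cells plated at 700/well overnight at 37 deg C before compound addition, then a further overnight compound incubation at 37 deg C.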

Experiment [9] deals with D(1A) dopamine receptor (Homo sapiens) (UniProt P21728). As to the kind of experiment: HTS Assay for Allosteric Agonists of the Human D1 Dopamine Receptor: Primary Screen for Potentiators (AID 488982). Note: 0% is about no effect. The conditions noted are these: HEK293 T-REx D1 inducible cells, calcium flux, kinetic fluorescence; series mostly up to 8.37 µM. In outline: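 Tetracycline-induced HEK293 Trex D1 cells with forced coupling to calcium, loaded with no-wash calcium dye; kinetic fluorescence read 180 s after compound addition for agonism, then a further 180 s after an EC20 dopamine challenge for potentiation.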
For orientation: Calcium flux is commonly read through the fluorescence of an indicator in the cells.

Experiment [10] can be described thus: Cytotoxicity counterscreen for NFkB agonists and antagonists (AID 624476).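 Note: cells exposed to compound for 48 hours; % is set by controls: 0 for no effect and ±100 for the full control effect.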 The conditions noted are these: NFkB reporter cell line viability counterscreen; series mostly up to 46.1 µM. (In general: The purpose of a counterscreen is to sort out artefacts and off-target activity.)
Experiment [11] is described as follows: qHTS Assay for Identification of Small Molecule Agonists for NFkB Signaling Pathway. (AID 624478).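 Note: compounds tested together with TNF alpha at its EC50 of 10 pM; 0% is about no effect.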 Conditions: NFkB pathway reporter cell assay, agonist mode, cells co-stimulated with 10 pM TNF alpha; series mostly up to 46.1 µM. In outline: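 Activators were sought in reporter cells stimulated at the TNF alpha EC50 (10 pM final). Compound and cytokine were co-incubated 5 hours at 37 C before beta-lactamase substrate detection by dual-emission fluorescence.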

Experiment [12] in a line: qHTS Assay for Identification of Small Molecule Antagonists for NFkB Signaling Pathway. (AID 624479; calls by dose curve; note: % is set by controls: 0 for no effect and ±100 for the full control effect). The conditions noted are these: NFkB pathway reporter cell assay, antagonist mode; series mostly up to 38.3 µM.
Experiment [13] is described as follows: Confirmatory qHTS for VERO E6 Cytotoxicity Assay: Counterscreen for SARS-CoV-2 CPE Assay (AID 1508605; calls by dose curve; note: % is set by controls: 0 for no effect and ±100 for the full control effect; nearly all actives have a fitted effect of over 60% in size). Conditions: cell viability luminescence; series mostly up to 20 µM.

Chain of DNA dC->dU-editing enzyme APOBEC-3G (Homo sapiens) (Q9HC16 whole entry, looked up): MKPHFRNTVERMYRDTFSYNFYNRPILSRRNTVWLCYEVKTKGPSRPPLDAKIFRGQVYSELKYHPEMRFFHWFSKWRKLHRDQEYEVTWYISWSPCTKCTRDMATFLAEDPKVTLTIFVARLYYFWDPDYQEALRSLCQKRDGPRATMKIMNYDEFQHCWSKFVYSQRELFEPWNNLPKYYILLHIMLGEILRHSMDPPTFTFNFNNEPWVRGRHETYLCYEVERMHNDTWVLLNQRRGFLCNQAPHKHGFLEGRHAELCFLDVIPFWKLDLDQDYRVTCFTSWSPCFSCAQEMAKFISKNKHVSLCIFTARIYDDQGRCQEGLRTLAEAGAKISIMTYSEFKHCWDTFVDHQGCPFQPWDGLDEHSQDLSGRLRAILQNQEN
Chain of Pyruvate kinase (Leishmania mexicana) (Q27686 2-499 E452W): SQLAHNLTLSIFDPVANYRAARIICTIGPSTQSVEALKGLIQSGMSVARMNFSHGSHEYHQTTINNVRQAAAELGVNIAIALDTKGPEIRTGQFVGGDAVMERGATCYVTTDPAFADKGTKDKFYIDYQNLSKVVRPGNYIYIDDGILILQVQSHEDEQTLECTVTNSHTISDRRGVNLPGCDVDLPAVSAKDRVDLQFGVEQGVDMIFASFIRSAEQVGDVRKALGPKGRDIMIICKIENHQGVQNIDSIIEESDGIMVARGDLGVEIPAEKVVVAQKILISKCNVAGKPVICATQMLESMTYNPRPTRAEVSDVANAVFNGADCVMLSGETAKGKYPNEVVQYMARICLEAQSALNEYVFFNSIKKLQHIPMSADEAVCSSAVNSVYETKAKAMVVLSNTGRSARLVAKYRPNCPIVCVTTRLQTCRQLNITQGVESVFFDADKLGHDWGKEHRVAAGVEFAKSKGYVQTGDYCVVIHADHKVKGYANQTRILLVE
Chain of Cytochrome P450 2C19 (Homo sapiens) (P33261 whole entry, looked up): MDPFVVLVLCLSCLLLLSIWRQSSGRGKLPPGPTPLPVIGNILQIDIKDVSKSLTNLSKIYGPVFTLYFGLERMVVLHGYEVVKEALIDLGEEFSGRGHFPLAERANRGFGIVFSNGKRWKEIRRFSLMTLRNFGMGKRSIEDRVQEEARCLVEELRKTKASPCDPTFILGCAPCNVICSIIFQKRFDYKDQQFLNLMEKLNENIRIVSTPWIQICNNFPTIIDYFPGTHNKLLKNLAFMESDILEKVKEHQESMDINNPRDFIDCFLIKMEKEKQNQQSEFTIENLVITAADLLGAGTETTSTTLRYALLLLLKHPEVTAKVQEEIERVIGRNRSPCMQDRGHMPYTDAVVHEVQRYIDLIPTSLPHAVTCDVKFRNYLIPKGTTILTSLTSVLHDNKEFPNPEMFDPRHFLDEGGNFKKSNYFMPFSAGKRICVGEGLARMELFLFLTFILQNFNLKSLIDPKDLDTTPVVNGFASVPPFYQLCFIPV
Chain of D(1A) dopamine receptor (Homo sapiens) (P21728 whole entry, looked up): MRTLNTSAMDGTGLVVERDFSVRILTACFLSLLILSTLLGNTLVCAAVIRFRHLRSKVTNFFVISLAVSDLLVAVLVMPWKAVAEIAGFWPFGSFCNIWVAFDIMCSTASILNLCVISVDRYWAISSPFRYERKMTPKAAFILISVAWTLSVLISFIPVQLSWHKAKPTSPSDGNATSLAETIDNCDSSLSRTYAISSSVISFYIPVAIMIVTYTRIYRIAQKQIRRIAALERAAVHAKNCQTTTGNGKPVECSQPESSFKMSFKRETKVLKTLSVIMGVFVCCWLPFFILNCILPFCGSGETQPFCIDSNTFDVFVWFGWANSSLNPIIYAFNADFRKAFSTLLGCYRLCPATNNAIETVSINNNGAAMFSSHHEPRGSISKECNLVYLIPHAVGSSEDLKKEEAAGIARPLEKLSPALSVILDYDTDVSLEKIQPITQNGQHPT
Chain of Pyruvate kinase PKM (Homo sapiens) (P14618 whole entry, looked up): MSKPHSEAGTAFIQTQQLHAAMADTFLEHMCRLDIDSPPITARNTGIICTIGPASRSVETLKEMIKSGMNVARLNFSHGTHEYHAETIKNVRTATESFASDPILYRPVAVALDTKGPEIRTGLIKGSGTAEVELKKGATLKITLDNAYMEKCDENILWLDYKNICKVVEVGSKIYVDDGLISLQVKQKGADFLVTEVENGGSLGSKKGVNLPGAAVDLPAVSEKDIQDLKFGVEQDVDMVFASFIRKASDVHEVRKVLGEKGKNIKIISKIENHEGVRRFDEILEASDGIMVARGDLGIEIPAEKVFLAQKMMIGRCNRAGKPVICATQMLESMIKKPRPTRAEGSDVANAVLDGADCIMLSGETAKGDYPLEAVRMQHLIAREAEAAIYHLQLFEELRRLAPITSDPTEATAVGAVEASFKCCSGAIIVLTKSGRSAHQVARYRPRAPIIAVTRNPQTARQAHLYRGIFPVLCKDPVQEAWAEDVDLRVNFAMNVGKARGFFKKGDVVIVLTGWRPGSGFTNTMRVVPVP

Regarding `NNCc1cccc(O)c1`, the activation in experiment [1] is 15.1%. Further, in experiment [2], the Potency was 15.8 µM (active). Moreover, the outcome in experiment [3] was inactive.

As for `CCCCN1C2CCC1CC(OC(c1ccc(F)cc1)c1ccc(F)cc1)C2` (stereo not drawn), the Potency in experiment [4] is 10 µM (active).

Take `C/C1=C/C[C@@H](/C(C)=C/c2csc(C)n2)OC(=O)C[C@H](O)C(C)(C)C(=O)[C@H](C)[C@@H](O)[C@@H](C)CCC1`: the values for the Potency in [5] and in experiment [6] were 52.5 nM (active) and 41.7 nM (active), respectively.

For the compound `CC[C@@H](CO)NC(=O)[C@H]1C=C2c3cccc4c3c(cn4C)C[C@H]2N(C)C1`, the Potency in experiment [7] is 126 nM (active). Further, the result in experiment [8] was inactive.

Regarding `CC12CCC3C(CCC4=C(O)C(=O)CCC43C)C1CCC2=O` (stereo not drawn), the result in experiment [9], in experiment [10], in experiment [11] and in experiment [12] was inactive.

For `CC(C)(C)c1ccc(CN2CCN(C(c3ccccc3)c3ccc(Cl)cc3)CC2)cc1` (stereo not drawn), the Potency result in [13] was “inactive”.
